# Laboratory results as given in ChEMBL document CHEMBL3988442, “University of Dundee, Small-Polar-MMV Screening Library” (2021).
# About 1,000 (1.4%) of roughly 69,000 compounds showed an effect of 50% or more. Only a selection was taken, and strong results are over-represented in it overall.
# Tested on: Leishmania donovani
# Experiment: Leishmania intramacrophage assay
# Type: functional, organism-based
# Set-up: scale not given: in the data most compounds retested in dose-response had high values
smiles,measurement,setting,value
CN(C)CCn1ccnc1C1CCCN(c2ncc(Cl)cc2F)C1 (stereo not given),Percent Effect,"30.3 µM, […]",16%
Cc1c(C(=O)O)cnn1-c1ccc(-c2nc(C3CC3)no2)cn1,Percent Effect,"30.3 µM, […]",11.33%
c1nc2c(c(NC3COC4(CCCC4)C3)n1)CCNCC2 (stereo not given),Percent Effect,"30.3 µM, […]",-7.058%
Cc1cnn(-c2ccc(S(=O)(=O)N(C)CC(C)(CO)CO)cc2F)c1,Percent Effect,"30.3 µM, […]",-120.1%
COC(=O)N1CCCC(C(=O)Nc2nc(C)c(SC)s2)C1 (stereo not given),Percent Effect,"30.3 µM, […]",9.664%
CSCC(C)(O)CNS(=O)(=O)c1cccc(Cl)c1 (stereo not given),Percent Effect,"30.3 µM, […]",18.54%
CN(C)CCn1cc(NC(=O)NC(C)(C)c2nccs2)cn1,Percent Effect,"30.3 µM, […]",7.741%
COCCN1CCCCC12CC(=O)N(c1cccc(C#N)c1)C2.O=C(O)C(F)(F)F (stereo not given),Percent Effect,"30.3 µM, […]",50.28%
COCCN(Cc1cccs1)c1nc(CCN)nc2ccccc12,Percent Effect,"30.3 µM, […]",70.83%
CCS(=O)(=O)CC(=O)N1CCCC(c2noc(C(C)C)n2)C1 (stereo not given),Percent Effect,"30.3 µM, […]",10.94%
CCOCCN1CCN(CC(O)c2ccc(C)c(C)c2)CC1 (stereo not given),Percent Effect,"30.3 µM, […]",32.27%
Cc1nn(C)c(C)c1C1CCCN1C(=O)c1ccc2nnc(C)n2c1 (stereo not given),Percent Effect,30 µM,22.91%
CCC(CO)N(Cc1ccco1)C(=O)c1ccccc1NC (stereo not given),Percent Effect,"30.3 µM, […]",33.8%
CCC(CO)N(Cc1ccco1)C(=O)c1ccccc1SC (stereo not given),Percent Effect,"30.3 µM, […]",54.97%
CCC(CO)N(Cc1ccco1)C(=O)c1cccc(C)c1O (stereo not given),Percent Effect,"30.3 µM, […]",10.11%
CC(C)COCCNC1CCN(c2ccccn2)CC1,Percent Effect,"30.3 µM, […]",16.23%
FC(F)CN1CCC(NCCc2ccc(-n3cccn3)cc2)CC1,Percent Effect,"30.3 µM, […]",23.28%
c1cnn(-c2ccc(CCNC3CCN(C4CC4)C3)cc2)c1 (stereo not given),Percent Effect,"30.3 µM, […]",-4.355%
c1ccc(N2CCC(NCCc3ccc(-n4cccn4)cc3)CC2)nc1,Percent Effect,"30.3 µM, […]",62.72%
COc1ccc(C(C)CCNC2CCN(c3ccccn3)CC2)cc1 (stereo not given),Percent Effect,"30.3 µM, […]",60.53%
CC(CNC1CCN(c2ccccn2)CC1)Oc1ccc(F)cc1 (stereo not given),Percent Effect,"30.3 µM, […]",19.84%
O=C(O)C(F)(F)F.O=C(c1n[nH]c2c1CCN(Cc1nccs1)C2)N1CCCC1,Percent Effect,"30 µM, 30.03 µM",10.02%
COc1cccc(-n2cc(CN(C)Cc3ccnc(C(C)C)n3)cn2)c1,Percent Effect,"30.3 µM, […]",11.44%
CCOCC1CN(C(=O)Cc2ccccn2)Cc2cn(C)nc21 (stereo not given),Percent Effect,"30.3 µM, […]",5.026%
O=C(c1ccco1)N1CCOCC2(C1)CN(c1ccoc1)C(=O)CO2 (stereo not given),Percent Effect,"30.3 µM, […]",15.48%
CCn1cnnc1CCNC(=O)C1COc2ccc(OC)cc2C1 (stereo not given),Percent Effect,"30.3 µM, […]",15.43%
COc1nn(C)c2c1CCCN(C(=O)c1cccc(C)n1)C2.O=C(O)C(F)(F)F,Percent Effect,"30.3 µM, […]",4.327%
COc1nn(C)c2c1CCCN(C(=O)c1ccc3ccccc3n1)C2.O=C(O)C(F)(F)F,Percent Effect,"30.3 µM, […]",-11.56%
COc1nn(C)c2c1CCCN(C(=O)c1cccc3cccnc13)C2.O=C(O)C(F)(F)F,Percent Effect,"30.3 µM, […]",75.35%
Cc1nc2ccccc2c(=O)n1CCC(=O)N1CCCCCC1,Percent Effect,30 µM,21.32%
Cc1nc(=O)c2ccccc2n1C1=CCN(CC(=O)NC(C)C)CC1,Percent Effect,"30.3 µM, […]",64.5%
Cc1nc2ccccc2c(=O)n1CCC(=O)N1CCCC1,Percent Effect,30 µM,19.05%
COCCNC(=O)CN1CC=C(n2c(C)nc(=O)c3ccccc32)CC1,Percent Effect,"30.3 µM, […]",40.79%
Cc1nnc2n1CCN(CC(=O)NC(C)c1cccc3ccccc13)C2 (stereo not given),Percent Effect,"30.3 µM, […]",-27.74%
Cc1nc(=O)c2ccccc2n1C1=CCN(CC(=O)N2CCCC2)CC1,Percent Effect,"30.3 µM, […]",66.01%
CSCCNC(=O)c1ccc(OC2CCN(CC(C)(C)C)CC2)c(Cl)c1,Percent Effect,"30 µM, 30.03 µM",17.7%
COCc1n[nH]c2c1CN(Cc1ccccn1)C2.O=C(O)C(F)(F)F,Percent Effect,"30.3 µM, […]",2.635%
Cc1nc(CN2CC[C@H]3[C@@H]2CCC(=O)N3c2cnn(C)c2)cs1.O=C(O)C(F)(F)F,Percent Effect,"30.3 µM, […]",2.736%
CC(C)(C)C(=O)N1CCN(C(=O)Nc2cnn(CC(F)F)c2)CC1,Percent Effect,"30.3 µM, […]",4.989%
O=C(c1cccnc1)N1CCCC(c2ncncc2-c2ccncc2)C1 (stereo not given),Percent Effect,"30.3 µM, […]",1.341%
CCO[C@@H]1CCN(C(=O)c2cnc(C)cn2)[C@@H]1Cc1cnn(C)c1,Percent Effect,"30.3 µM, […]",53.66%
CCO[C@@H]1CCN(C(=O)N(C)C)[C@@H]1Cc1cnn(C)c1,Percent Effect,"30.3 µM, […]",27.5%
COCCO[C@H]1CCN(C(=O)c2ccsc2)[C@H]1Cc1ccncc1,Percent Effect,"30.3 µM, […]",26.31%
COCCO[C@H]1CCN(C(=O)c2cnccn2)[C@H]1Cc1ccncc1,Percent Effect,"30.3 µM, […]",54.37%
COCCO[C@H]1CCN(C(=O)c2ccc[nH]2)[C@H]1Cc1ccncc1,Percent Effect,"30 µM, 30.03 µM",17.48%
CCO[C@@H]1CCN(C(=O)c2cscn2)[C@@H]1Cc1cnn(C)c1,Percent Effect,"30 µM, 30.03 µM",-2.934%
CN(C)S(=O)(=O)N1CC[C@]2(C[C@@H](Oc3cccnc3)CO2)C1.O=C(O)C(F)(F)F,Percent Effect,"30.3 µM, […]",7.751%
Cc1ccc(N2CCCc3sc(C(=O)NCc4ccc(C)o4)nc32)nn1,Percent Effect,"30.3 µM, […]",18.34%
O=C1NCCN1CCNCC1(O)CCCN(CCC2CCCCC2)C1=O (stereo not given),Percent Effect,"30.3 µM, […]",17.71%
O=C1OCCN1CCNCC1(O)CCCN(CCC2CCCCC2)C1=O (stereo not given),Percent Effect,"30.3 µM, […]",27.13%
